About 83,000 compounds went through this panel and 20% of them were active in at least one assay; those are over-represented in the sample as a whole.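 Results are percent growth after 48 hours of single-concentration exposure. 100 means growth as in untreated cells, lower positive values show inhibition; negative values down to -100 show cell death.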 Values without a mark were called inactive. Active and inactive are the calls of the source.

This assay deals with NCI-H460 lung. As to the kind of experiment: NCI-60 one-dose screen, 48 h (100 = growth as untreated, 0 = no growth, -100 = all killed). As to conditions: 10 µM unless noted. The protocol:
Growth inhibition of the NCI-H460 human Non-Small Cell Lung tumor cell line is measured as a screen for anti-cancer activity. Cells are grown in 96 well plates and exposed to the test compound for 48 hours. Compounds are tested at a single concentration, which is 10^-5 M for most compounds. The reported endpoint is percent growth (GI% or GIPRCNT), where numbers from 0 - 100% represent growth inhibition, and numbers from -100% - 0 represent cell death. For example, a value of 40 represents 60% growth inhibition. A value of 0 means no net growth occurred over the course of the experiment. A value of -40 indicates 40% of cells at the beginning of the experiment died by the end of the experiment. A value of -100 means all cells are dead at the end of the experiment.
NCI-60 Human Tumor Cell Lines Screen was performed using the standard one-dose NCI protocol, which is described in more detail at https://dtp.cancer.gov/discovery_development/nci-60/default.htm.
Compounds with GIPRCNT values below 10 were considered active. Activity score was based on GIPRCNT using the following formula: […]
Score is 0 for GIPRCNT values of 100 or above, 50 for GIPRCNT values of 0, and 100 for GIPRCNT values of -100.
As for `COc1cc2c(cc1OC)C(Cc1cc(OC)c(OC)cc1[N+](=O)[O-])=NCC2`, the growth is 64.8%.
`COc1nc(OC)nc(-c2cc(C(=O)c3ccc(Br)cc3)n3cc(C)cc(C)c23)n1`: the growth is 34.8%.
As to `CC(=O)CC(=O)OC/C=C(/C)CCC=C(C)C`, the growth is 109%.
For `O=C(Nc1ccccc1)Nc1ccc(Nc2ncnc3sc4c(c23)CCCC4)cc1`, the growth is 104%.
With `O=C1/C(=N\c2cc(=O)[nH]n2S(=O)(=O)c2ccccc2)Nc2ccccc21`, the growth was 105%.
As to `CC(=O)N1CCN(CCNC(=O)n2cc(-c3ccncc3)c(-c3cc(O)cc(Cl)c3)n2)CC1`, the growth was 89%.
For the compound `COc1ccc(Cn2cc3c(c2-c2ccccc2)CCc2cnoc2-3)cc1N`, the growth is -4.24% (active).
With `Brc1c(-c2ccncc2)nc2n1CCS2`, the growth was 103%.
Next, `CC[n+]1c(C)ccc2cc(C)ccc21`: 110%; `O=c1[nH]c2cc(O)ccc2n2cc3c(F)cccc3c12`: 2.7% (active).
As for `COc1ccccc1Cn1cc2c(c1)-c1oncc1CC2`, the growth is 4.04% (active).
In the case of `COC(=O)c1ccc2[nH]c(O)c(C(=Nc3ccc(N(C)C(=O)CN4CCN(C)CC4)cc3)c3ccc(OC)cc3)c2c1`, the growth was 14.8%.
Next, `COc1cc2ncnc(-n3ncc4cc(NC(=O)Nc5ccccc5)ccc43)c2cc1OC`: 26.8%; `COc1ccc(Cn2cc3c(c2-c2ccc(O)cc2)CCc2cnoc2-3)cc1`: 1.39% (active); `COc1cc(/C(=C2/O[C@@H]([C@H]3COC(C)(C)O3)[C@H]3OC(C)(C)O[C@@H]23)c2ccc3c(c2)OCO3)cc(OC)c1OC`: 57.3%.
Take `O=C(Nc1ccc(-n2cc(-c3ccncc3)c(-c3ccc(Cl)c(O)c3)n2)cc1)c1cc(C(F)(F)F)cc(C(F)(F)F)c1`: the growth was 36.7%.
Turning to `NC(N)=Nc1ccc(/C=C2\C=Cc3ccccc32)cc1`, the growth was 63.5%.
Take `COc1ccc(-c2nc(Nc3nc4ccccc4[nH]3)nc(N)c2C#N)cc1`: the growth is 109%.
In the case of `Clc1ccc(N/N=C/c2ccccn2)nc1`, the growth was 3.11% (active).
In the case of `CC(=O)Nc1ccc(S(=O)(=O)Cl)cc1`, the growth was 102%.
`COc1ccc(Cn2cc3c(c2)-c2oncc2CC3)cc1OC`: the growth was 1.13% (active).
For the compound `COc1cccc(Cn2cc3c(c2)-c2oncc2CC3)c1`, the growth is 1.35% (active).
For `C=CCC(CCC(CC=C)C(=O)OCC)C(=O)OCC` (stereo not given), the growth was 105%.
Turning to `O=C(/C=C/c1ccc(Br)cc1)c1ccccc1`, the growth was 101%.
To `N=C(N)c1ccc(-c2ccc(-c3ccc(F)cc3)s2)cc1` belongs -88.9% (active); to `C/C(=N\Nc1ccc(Cl)cn1)c1ccc2ccccc2n1`, 3.21% (active).
In the case of `COc1ccc2sc(-n3nc4nc5n(c(=O)c4c3N)-c3ccccc3Sc3ccccc3-5)nc2c1`, the growth is 84.9%.
With `O=C(Nc1cccc2[nH]c(C(F)(F)F)nc12)c1ccc(F)cc1`, the growth is 55%.
As to `CCCCCCCCCC(C)NC(=O)CCl` (stereo not given), the growth was 107%.
`COc1ccc(/C=C(/C(=O)N2CCN(c3ccc(C)cc3)CC2)c2cc(OC)c(OC)c(OC)c2)cc1N`: the growth was 5.51% (active).
Turning to `O=C1C(Cl)=C(SC2=NCCN2)C(=O)c2ccccc21`, the growth is 70%.
For the compound `CCOc1ccccc1/C=N\N=C(N/N=C/c1ccccc1OCC)N/N=C/c1ccccc1OCC`, the growth is 1.36% (active).
`CC(O)c1cc[cH-]c1.[Fe+2].c1cc[cH-]c1` (stereo not given): the growth was 114%.
Regarding `CCC(CCCN1C(=O)c2ccccc2C1=O)Nc1cc(OC)cc2c(C)ccnc12` (stereo not given), the growth is 114%.
As for `COc1ccc(C(=O)N2N=C(c3ccc(Br)cc3)CC2c2cn(-c3ccccc3)nc2-c2ccccc2)cc1` (stereo not given), the growth was 41.8%.
In the case of `COC(=O)C(C)[C@H]1CC[C@@H]2[C@]1(C)CC=C1[C@]23C=C[C@]2(C[C@@H](OC(C)=O)CC[C@]12C)C(C(=O)OC)C3C(=O)OC` (stereo not given in full), the growth was 101%.
As for `CCCCCc1ccnc(CC(=O)c2ccc(OC)cc2)c1`, the growth is 95.2%.
For `COc1cc(-c2nc3c(c(C)nc4c3nnn4-c3ccccc3)c(=O)o2)cc(OC)c1OC`, the growth was 115%.
`O=C1NCCN1/N=C/c1c(Cl)nc2n1CCS2`: the growth was 111%.
For the compound `CCCCCCCCCCCCCCCCNC(=S)N/N=C/c1ccc(O)cc1O`, the growth is 37.1%.
